Our source for the Potency and outcome values is PubChem BioAssay (Tox21).

A short description of assay [1]: Nuclear factor erythroid 2-related factor 2/antioxidant responsive element (Nrf2/ARE) small molecule agonists: qHTS cell viability counter screen in human keratinocytes (AID 1919968; active = well fitted curve in the direction sought with a large enough effect in the repeat runs; an effect the other way counts as inactive or inconclusive; also: nearly all actives have a fitted effect of over 55% in size; also: potency is read from the fitted curve at half-maximal effect). The gist of the method: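 HaCaT ARE reporter line, 1,500 cells/well; 5 h settle, 37 C/5% CO2; cpd in DMSO pinned; 23 h exposure; CellTiter-Fluor, 1 h; fluorescence.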
Assay [2] in a line: Nuclear factor erythroid 2-related factor 2/antioxidant responsive element (Nrf2/ARE) small molecule agonists: luciferase reporter gene qHTS assay in human keratinocytes (AID 1919969; also: nearly all actives have a fitted effect of over 35% in size; also: potency is read from the fitted curve at half-maximal effect). (In general: In a reporter assay the amount or activity of a reporter protein is the signal.)
The target of assay [3] is Gonadotropin-releasing hormone receptor (Homo sapiens) (UniProt P30968). Put plainly: Human gonadotropin-releasing hormone receptor (GnRHR) small molecule agonists, calcium flux assay in GnRHR-HEK293 cells (AID 1920063). Also: nearly all actives have a fitted effect of over 35% in size. A digest of the protocol:
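GnRHR-HEK293, 1500 cells/well, 18 h 37 C/5% CO2; Ca dye 1 h 37 C; cpd pinned (DMSO), agonist mode; kinetic FL 480/540, 3 min, 1 s reads; 15 conc, n=3.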

The target in assay [4] is KiSS-1 receptor (Homo sapiens) (UniProt Q969F8). Kind of assay: Human kisspeptin (KISS1R) small molecule agonists, calcium flux assay in KISS1R-HEK293 cells (AID 1920064; active = well fitted curve in the direction sought with a large enough effect in the repeat runs; an effect the other way counts as inactive or inconclusive). A digest of the protocol:
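Stable human KISS1R HEK293 line; 18 h plating, 37 C/5% CO2; calcium dye 1 h 37 C; compound pin transfer; kinetic fluorescence Ex/Em 480/540, 3 min.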

Assay [5] can be described thus: G protein-coupled receptor (GPCR) small molecule agonists, calcium flux assay: HEK293 wild type cell line counter screen (AID 1920065). The gist of the method:
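Kinetic fluorescence at Ex/Em 480/540, recorded every second over 3 min, served as the read-out after compound addition. Each compound was tested at 15 concentrations in triplicate on cells pre-loaded with calcium dye for 1 h.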

Assay [6] can be described thus: p53 small molecule agonists, cell-based qHTS assay with human liver microsomes (AID 1963577).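 Also: p53 response element beta-lactamase reporter cells with liver microsomes plus NADPH.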 The gist of the method: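 Reporter activation was measured by LiveBLAzer fluorescence intensity in p53RE-bla cells, which had been exposed to compounds for 16 h at 37 C alongside 0.5 mg/mL human liver microsomes and 0.5 mg/mL NADPH (final concentrations).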
For orientation: qHTS replaces the single test concentration by a dilution series.

A short description of assay [7]: p53 small molecule agonists, cell-based qHTS assay with rat liver microsomes (AID 1963578). A digest of the protocol:
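Compound in DMSO added to p53RE-bla cells 5 h post-plating; rat microsomes/NADPH 0.5 mg/mL final; 16 h, 37 C; LiveBLAzer 2 h RT.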

Assay [8] in a line: p53 small molecule agonists, cell-based qHTS assay with human liver microsomes: qHTS cell viability counter screen (AID 1963579). Also: nearly all actives have a fitted effect of over 45% in size. A digest of the protocol:
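HLM-supplemented (0.5 mg/mL final) and NADPH-supplemented (0.5 mg/mL final) p53RE-bla cultures, 4,000 cells per well, were dosed with compounds in DMSO for 16 h at 37 C; luminescent ATP detection (CellTiter-Glo, 30 min, room temperature) quantified surviving cells.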

The nature of assay [9]: p53 small molecule agonists, cell-based qHTS assay with rat liver microsomes: qHTS cell viability counter screen (AID 1963580). Also: nearly all actives have a fitted effect of over 45% in size. A digest of the protocol:
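HCT-116 p53RE-bla, 4,000 cells/well, 5 h pre-incubation; cpd + rat liver microsomes 0.5 mg/mL + NADPH 0.5 mg/mL (final); 16 h, 37 C; CellTiter-Glo, 30 min RT; luminescence.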

Assay [10] can be described thus: p53 small molecule agonists, cell-based qHTS assay: qHTS cell viability counter screen (AID 1963581). Also: nearly all actives have a fitted effect of over 45% in size. The gist of the method:
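HCT-116 p53RE-bla cells, 4,000/well, plated 5 h before compound pin transfer; 16 h at 37 C; bla substrate 2 h RT; then CellTiter-Glo, 30 min RT, luminescence.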

For assay [11], the target named is 5-hydroxytryptamine receptor 2A (Homo sapiens) (UniProt P28223). Put plainly: 5-hydroxytryptamine receptor 2A (HTR2A) small molecule antagonists, cell-based qHTS assay (AID 1963586). Also: nearly all actives have a fitted effect of over 45% in size. A digest of the protocol: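 Antagonist-mode intracellular calcium assay: DOI (4 nM) added after 5 min compound pre-incubation at room temperature to dye-loaded HTR2A-CHO cells. Fluorescence followed for 3 min, sampled every second.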
5-hydroxytryptamine receptor 2A (Homo sapiens), sequence (P28223 whole entry, looked up): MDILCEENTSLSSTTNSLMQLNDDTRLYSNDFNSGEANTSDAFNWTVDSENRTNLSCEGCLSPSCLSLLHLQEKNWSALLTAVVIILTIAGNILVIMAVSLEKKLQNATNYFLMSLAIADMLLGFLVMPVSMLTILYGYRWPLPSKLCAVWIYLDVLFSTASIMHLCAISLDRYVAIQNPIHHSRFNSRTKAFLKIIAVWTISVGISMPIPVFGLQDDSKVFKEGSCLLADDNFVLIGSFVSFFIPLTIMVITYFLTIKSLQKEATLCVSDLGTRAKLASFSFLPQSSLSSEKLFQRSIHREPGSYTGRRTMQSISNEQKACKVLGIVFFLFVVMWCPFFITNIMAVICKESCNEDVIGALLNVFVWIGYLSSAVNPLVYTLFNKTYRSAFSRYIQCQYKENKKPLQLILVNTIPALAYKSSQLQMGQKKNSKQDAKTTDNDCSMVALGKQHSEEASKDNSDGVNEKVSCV

For assay [12] the target is unchanged. Kind of assay: 5-hydroxytryptamine receptor 2A (HTR2A) small molecule agonists, cell-based qHTS assay (AID 1963587). Also: nearly all actives have a fitted effect of over 30% in size. A digest of the protocol:
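Kinetic calcium-flux fluorescence (2 min, 1 sec intervals) after compound addition in agonist mode. HTR2A-CHO cells were cultured 18 h, then dye-loaded 1 h at 37 C.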

Assay [13] has as its target Muscarinic acetylcholine receptor M1 (Homo sapiens) (UniProt P11229). Kind of assay: Cholinergic receptor muscarinic 1 (CHRM1) small molecule agonists, cell-based qHTS assay (AID 1963589). Also: nearly all actives have a fitted effect of over 35% in size. A digest of the protocol: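 Human M1 in stable CHO line; 18 h plating, 1 h dye load 37 C; cpd added (agonist mode); Ca2+ fluorescence kinetic read, 1 s intervals; 15 conc, 3 runs.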

The nature of assay [14]: cAMP Responsive Elements (CRE) small molecule agonists, cell-based qHTS assay (AID 1963590). The gist of the method: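 HEK 293T CRE-bla, 2,000 cells/well, 18 h preincubation 37 C/5% CO2; cpds (DMSO) pinned, 3 h; LiveBLAzer B/G FRET substrate, 2 h RT.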
A short description of assay [15]: cAMP Responsive Elements (CRE) small molecule antagonists, cell-based qHTS assay (AID 1963591; active = well fitted inhibition curve with a large enough effect in the signal ratio in the repeat runs, not every such curve was filed as active; the % refers to the signal ratio). A digest of the protocol:
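Beta-lactamase reporter read by FRET substrate (LiveBLAzer B/G) after 2 h at room temperature. CRE-bla HEK293T cells had received compound plus 0.25 uM (final) NKH477 for 3 h at 37 °C.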

Assay [16] deals with Beta-2 adrenergic receptor (Homo sapiens) (UniProt P07550). Put plainly: Adrenergic beta2 receptor (ADRB2) small molecule antagonists, cell-based qHTS assay (AID 1963592). Also: series mostly up to about 92 µM; nearly all actives have a fitted effect of over 50% in size. A digest of the protocol: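 Cells (CHO, stable ADRB2 overexpression) incubated 18-20hr at 37C; compounds added from DMSO; agonist mix (1nM isoproterenol, 100uM IBMX, 25uM Ro-20-1724) added; 0.5hr RT; d2-cAMP and anti-cAMP-cryptate added; 1hr RT; 665/615 nm read.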
Beta-2 adrenergic receptor (Homo sapiens), sequence (P07550 whole entry, looked up): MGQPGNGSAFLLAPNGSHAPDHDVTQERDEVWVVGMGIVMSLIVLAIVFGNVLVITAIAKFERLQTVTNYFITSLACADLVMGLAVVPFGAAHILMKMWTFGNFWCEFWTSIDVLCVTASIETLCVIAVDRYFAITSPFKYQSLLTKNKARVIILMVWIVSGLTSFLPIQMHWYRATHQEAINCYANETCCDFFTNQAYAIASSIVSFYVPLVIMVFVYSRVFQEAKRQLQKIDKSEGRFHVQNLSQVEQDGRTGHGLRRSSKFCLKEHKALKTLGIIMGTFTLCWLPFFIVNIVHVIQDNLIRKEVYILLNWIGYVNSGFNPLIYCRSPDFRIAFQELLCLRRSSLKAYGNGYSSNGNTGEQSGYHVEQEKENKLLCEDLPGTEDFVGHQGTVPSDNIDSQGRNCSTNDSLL

The target in assay [17] is D(2) dopamine receptor (Homo sapiens) (UniProt P14416). Put plainly: Dopamine D2 receptor (DRD2) small molecule agonists, cell-based qHTS assay (AID 1963594). Also: nearly all actives have a fitted effect of over 35% in size. The gist of the method:
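cAMP accumulation in DRD2-HEK293 cells measured by HTRF after 1 h detection; compounds added 10 min before NKH477 (200nM […]) forskolin-analogue stimulation, 30 min at room temperature, with Ro20-1724 present at 0.1 mM final.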

For assay [18] the target is unchanged. Put plainly: Dopamine D2 receptor (DRD2) small molecule antagonists, cell-based qHTS assay (AID 1963595; active = well fitted inhibition curve with a large enough effect in the signal ratio in the repeat runs, with a control signal flat; the % refers to the signal ratio). A digest of the protocol: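 Readout: HTRF cAMP, cAMP-d2 competing with cellular cAMP for anti-cAMP cryptate, read after 1 h. Cells: DRD2-HEK293. Conditions: 0.1 mM Ro20-1724, 12 nM quinpirole, 200 nM NKH477, 30 min RT.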
For assay [19], the target named is Muscarinic acetylcholine receptor M1 (Homo sapiens) (UniProt P11229). Put plainly: Cholinergic receptor muscarinic 1 (CHRM1) small molecule antagonists, cell-based qHTS assay (AID 1963588). Also: nearly all actives have a fitted effect of over 40% in size. A digest of the protocol:
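CHRM1-CHO calcium-flux assay, antagonist mode. Cells were seeded 18 h, dye-loaded 1 h at 37 C and given compound for 5 min at RT, then acetylcholine was added at 50nM. FDSS fluorescence was read 3 min; 15 concentrations, three runs.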

The target of assay [20] is Beta-2 adrenergic receptor (Homo sapiens) (UniProt P07550). Kind of assay: Adrenergic beta2 receptor (ADRB2) small molecule agonists, cell-based qHTS assay (AID 1963593).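 Also: CHO cells stably overexpressing human ADRB2.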 The gist of the method:
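CHO cells stably over-expressing ADRB2 were plated overnight at 37C, then dosed with compounds plus a stimulation mix containing 100uM IBMX and 25uM Ro-20-1724 for 0.5hr at room temperature. cAMP was measured by HTRF competition, 1hr.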

A number with no mark means an inactive call. Records with an inconclusive call do not appear. The source made the active and inactive calls. Unless noted, calls follow the shape of the full dose curve.

D(2) dopamine receptor (Homo sapiens), sequence (P14416 whole entry, looked up): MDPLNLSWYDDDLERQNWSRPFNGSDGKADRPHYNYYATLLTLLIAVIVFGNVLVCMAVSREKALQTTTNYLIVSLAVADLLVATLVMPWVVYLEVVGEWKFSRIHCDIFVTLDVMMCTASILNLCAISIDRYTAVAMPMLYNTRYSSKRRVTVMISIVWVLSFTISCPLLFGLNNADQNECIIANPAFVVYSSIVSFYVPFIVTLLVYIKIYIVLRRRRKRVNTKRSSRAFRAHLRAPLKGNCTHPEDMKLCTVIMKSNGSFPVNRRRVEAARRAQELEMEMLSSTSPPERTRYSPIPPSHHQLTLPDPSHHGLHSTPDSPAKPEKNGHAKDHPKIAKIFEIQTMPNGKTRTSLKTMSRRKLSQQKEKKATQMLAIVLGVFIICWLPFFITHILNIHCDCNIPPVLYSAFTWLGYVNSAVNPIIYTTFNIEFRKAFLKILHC
Muscarinic acetylcholine receptor M1 (Homo sapiens), sequence (P11229 whole entry, looked up): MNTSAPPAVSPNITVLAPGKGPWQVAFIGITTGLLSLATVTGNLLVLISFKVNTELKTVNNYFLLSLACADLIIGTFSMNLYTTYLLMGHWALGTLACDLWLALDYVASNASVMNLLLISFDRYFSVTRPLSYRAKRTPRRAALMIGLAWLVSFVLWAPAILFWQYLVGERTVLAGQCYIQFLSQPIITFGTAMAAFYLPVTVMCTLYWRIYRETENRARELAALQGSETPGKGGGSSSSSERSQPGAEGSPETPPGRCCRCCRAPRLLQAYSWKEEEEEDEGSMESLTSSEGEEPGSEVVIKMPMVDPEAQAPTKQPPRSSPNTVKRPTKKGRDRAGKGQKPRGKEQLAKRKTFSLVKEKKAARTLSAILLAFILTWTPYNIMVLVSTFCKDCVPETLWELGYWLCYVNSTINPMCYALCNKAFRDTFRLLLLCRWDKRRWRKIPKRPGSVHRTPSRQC
Gonadotropin-releasing hormone receptor (Homo sapiens), sequence (P30968 whole entry, looked up): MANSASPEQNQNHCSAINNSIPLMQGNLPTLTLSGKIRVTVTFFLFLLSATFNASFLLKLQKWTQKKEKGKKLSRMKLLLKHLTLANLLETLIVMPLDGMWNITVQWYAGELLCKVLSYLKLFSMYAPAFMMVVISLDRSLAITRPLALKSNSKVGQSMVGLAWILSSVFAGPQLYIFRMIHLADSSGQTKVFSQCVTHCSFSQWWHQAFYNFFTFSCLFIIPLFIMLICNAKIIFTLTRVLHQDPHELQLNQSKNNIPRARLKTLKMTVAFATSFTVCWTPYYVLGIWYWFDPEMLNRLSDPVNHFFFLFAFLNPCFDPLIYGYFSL
KiSS-1 receptor (Homo sapiens), sequence (Q969F8 whole entry, looked up): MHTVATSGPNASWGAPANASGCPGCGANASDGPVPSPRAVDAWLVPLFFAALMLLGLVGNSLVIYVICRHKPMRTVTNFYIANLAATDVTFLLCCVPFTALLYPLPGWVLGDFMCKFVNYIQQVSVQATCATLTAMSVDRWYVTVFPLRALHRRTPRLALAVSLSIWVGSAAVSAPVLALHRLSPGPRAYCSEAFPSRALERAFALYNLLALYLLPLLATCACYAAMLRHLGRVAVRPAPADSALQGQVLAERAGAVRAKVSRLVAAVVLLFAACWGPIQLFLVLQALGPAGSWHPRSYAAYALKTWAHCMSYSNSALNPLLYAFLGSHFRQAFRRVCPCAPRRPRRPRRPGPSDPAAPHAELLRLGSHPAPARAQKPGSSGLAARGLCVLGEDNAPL

As to `C=C(C)C(=O)OCCOCC`, the Potency entry in [1], in assay [3], in assay [6], in [7], in assay [8] and in [9] was “inactive” in each case. The Potency entry in assay [10], in assay [11], in assay [12], in assay [13], in assay [14] and in assay [15] was “inactive” each time. The Potency result in assay [16], in [17] and in [18] was “inactive” throughout. In [2], the Potency was 54.7 µM (active). Besides, the outcome in assay [4] and in assay [5] was inactive.

`CCC(C(=O)O)c1ccc(N2Cc3ccccc3C2=O)cc1` (centres undefined): the Potency result in [1], in [2], in assay [3], in assay [6], in assay [7] and in assay [8] was “inactive” throughout. Besides, the Potency entry in [9], in assay [10], in assay [11], in [12], in assay [19] and in assay [13] was “inactive” in each case. Besides, the Potency entry in assay [16], in assay [20], in assay [17] and in [18] was “inactive” in each case. For the same molecule, the outcome in assay [4] and in assay [5] was inactive.

Consider `O=C(CCCCCCCCc1cccnc1)N1CCC(C=C(c2ccccc2)c2ccccc2)CC1`, for which the Potency in assay [1] is 15.4 µM (active). Besides, the Potency result in [2], in assay [3], in assay [6], in [7], in assay [8] and in assay [9] was “inactive” throughout. Besides, the Potency entry in assay [10], in assay [11], in [12], in [13], in [16] and in assay [18] was “inactive” throughout. In addition, the outcome in assay [4] and in [5] was inactive.

For the molecule `CCN(CC)C(=O)N(CC)CC`, the Potency result in assay [1], in [2], in assay [3], in assay [6], in [7] and in [8] was “inactive” throughout. Further, the Potency entry in assay [9], in [10], in [11], in [12], in [19] and in [14] was “inactive” each time. The Potency entry in assay [15], in assay [16], in assay [17] and in [18] was “inactive” in each case. For the same molecule, the outcome in assay [4] and in assay [5] was inactive.

In the case of `C1CC(COCC2CO2)CCC1COCC1CO1` (centres undefined), the Potency entry in assay [1], in [3], in assay [6], in assay [7], in [8] and in assay [9] was “inactive” throughout. The Potency result in assay [10], in assay [11], in [12], in assay [19], in [13] and in assay [16] was “inactive” throughout. For the same molecule, the Potency entry in assay [17] and in [18] was “inactive” throughout. In addition, the Potency in [2] is 61.1 µM (active). The result in [4] and in assay [5] was inactive.

For the molecule `CCCCC(=O)OCC(=O)[C@H]1[C@H](C)C[C@H]2[C@@H]3C[C@H](F)C4=CC(=O)C=C[C@]4(C)[C@@]3(F)[C@@H](O)C[C@@]21C`, the Potency entry in [1], in assay [2], in [3], in [6], in assay [7] and in assay [8] was “inactive” throughout. In addition, the Potency entry in assay [9], in assay [10], in [11], in assay [12], in [19] and in [13] was “inactive” each time. The Potency entry in assay [15], in [16], in [17] and in assay [18] was “inactive” in each case. Moreover, the outcome in assay [4] and in [5] was inactive.
